{
  "source": "PubChem BioAssay AID1259421",
  "about": "(Broad Institute, 2018)",
  "note": "Several values for one entry are separate records, joined by “and”; a condition that tells them apart may be missing. Equal entries are not always repeated. Screen size: about 6,400 compounds; about 610 (9.5%) were called active. This is one part of a sample in which actives are shown more often than they occur. No stated cut-off is given here; in the data, active means activity change below about -70%; inconclusive means no clear call, values can overlap the other calls; inactive means above that. Where a structure was tested more than once in an assay, its records may differ in their call.",
  "data": [
    {"assay": "Toxoplasma gondii ME49Luc growth in HeLa cells, luciferase, no IFN-y, primary screen (AID 1259421)", "settings": "T. gondii ME49Luc in HeLa, 72 h, stronger effect = lower value, concentration not given here", "values": [
      {"smiles": "Oc1cc(O)c2c(c1)O[C@H](c1ccc(O)c(O)c1)[C@H](O)[C@H]2c1c(O)cc(O)c2c1O[C@H](c1ccc(O)c(O)c1)[C@@H](O)C2", "activity change, negative = inhibition": "-71.6% (active)"},
      {"smiles": "O=Cc1ccccc1O[C@@H]1O[C@H](CO)[C@H](O)[C@@H](O)[C@H]1O", "activity change, negative = inhibition": "4.65% (inactive)"},
      {"smiles": "CCN(CC)CCOc1ccc(Cc2ccccc2)cc1", "activity change, negative = inhibition": "5.6% (inactive) and 13.5% (inactive)"},
      {"smiles": "CCn1cc(-c2ccnc3[nH]c(-c4cccc(CN(C)C)c4)cc23)c(-c2ccc(NC(=O)N(C)C)cc2)n1", "activity change, negative = inhibition": "-82.3% (active)"},
      {"smiles": "O=P(O)(O)OC[C@H]1OC(O)[C@H](O)[C@@H](O)[C@@H]1O", "note": "(some centres not stated)", "activity change, negative = inhibition": "7.08% (inactive)"},
      {"smiles": "CCCCCCCCCCCCCCCC[N+](C)(C)Cc1ccccc1", "activity change, negative = inhibition": "-3.66% (inactive)"},
      {"smiles": "COC(=O)C1=C(C)NC(C)=C(C(=O)OCCCN2CCC(c3ccccc3)(c3ccccc3)CC2)[C@H]1c1cccc([N+](=O)[O-])c1", "activity change, negative = inhibition": "-68.2% (inactive) and -79.8% (active)"},
      {"smiles": "COc1cc2ncnc(Nc3ccc(F)c(Cl)c3)c2cc1NC(=O)/C=C/CN1CCCCC1", "activity change, negative = inhibition": "-80.3% (active)"},
      {"smiles": "C=CC(=O)Nc1cccc(Nc2nc(Nc3ccc(Oc4ccnc(C(=O)NC)c4)cc3)ncc2F)c1", "activity change, negative = inhibition": "-38.8% (inactive)"},
      {"smiles": "CN1CCN(c2ccc3nc(-c4c(N)c5c(F)cccc5[nH]c4=O)[nH]c3c2)CC1", "activity change, negative = inhibition": "-36.1% (inactive) and -79.7% (active)"},
      {"smiles": "C[C@@H]([C@@H](O)c1ccc(O)cc1)N1CCC(O)(c2ccccc2)CC1", "activity change, negative = inhibition": "0.328% (inactive) and 9.44% (inactive)"},
      {"smiles": "C[C@]12CCC3c4ccc(OC(=O)c5ccccc5)cc4CCC3C1CCC2=O", "note": "(some centres not stated)", "activity change, negative = inhibition": "-55.9% (inactive)"},
      {"smiles": "COc1cc(CCc2cc(NC(=O)c3ccc(N4C[C@@H](C)N[C@@H](C)C4)cc3)n[nH]2)cc(OC)c1", "activity change, negative = inhibition": "-81.1% (active)"},
      {"smiles": "CC(C)n1c(/C=C/[C@@H](O)C[C@@H](O)CC(=O)O)c(-c2ccc(F)cc2)c2ccccc21", "activity change, negative = inhibition": "-79.8% (active) and 10.3% (inactive)"},
      {"smiles": "CCN(CC)CCCCC1CCN(CC(=O)N2c3ccccc3C(=O)Nc3cccnc32)CC1", "activity change, negative = inhibition": "11.7% (inactive) and 11.5% (inactive)"},
      {"smiles": "CC(=O)N1CCN(c2ccc(OCC3CO[C@](Cn4ccnc4)(c4ccc(Cl)cc4Cl)O3)cc2)CC1", "note": "(some centres not stated)", "activity change, negative = inhibition": "-58.1% (inactive)"},
      {"smiles": "O=C(NC1CCN(CCc2c[nH]c3ccccc23)CC1)c1ccccc1", "activity change, negative = inhibition": "10.9% (inactive)"},
      {"smiles": "COC(=O)C1CC2=CC(=O)CCC2(C)C23OC2CC2(C)C(CCC24CCC(=O)O4)C13", "note": "(configuration not stated)", "activity change, negative = inhibition": "3.98% (inactive)"},
      {"smiles": "CC[C@]12CCCN3CCc4c(n(c5ccccc45)[C@](O)(C(=O)OC)C1)[C@@H]32", "activity change, negative = inhibition": "8.44% (inactive) and 5.97% (inactive)"},
      {"smiles": "N#CCNC(=O)c1ccc(-c2ccnc(Nc3ccc(N4CCOCC4)cc3)n2)cc1", "activity change, negative = inhibition": "-88.6% (active)"},
      {"smiles": "Nc1nc(NCCNc2ncc(-n3ccnc3)c(-c3ccc(Cl)cc3Cl)n2)ccc1[N+](=O)[O-]", "activity change, negative = inhibition": "38.7% (inactive)"},
      {"smiles": "Cc1cc(C)c(CNC(=O)c2cc(-c3ccc(CN4CCOCC4)cc3)cc3c2cnn3C2CCCC2)c(=O)[nH]1", "activity change, negative = inhibition": "-31% (inactive)"},
      {"smiles": "N=C(N)S/C=C\\C(=O)O", "activity change, negative = inhibition": "28% (inactive)"},
      {"smiles": "CCCS(=O)(=O)Nc1ccc(F)c(C(=O)c2c[nH]c3ncc(-c4ccc(Cl)cc4)cc23)c1F", "activity change, negative = inhibition": "-58.2% (inactive) and -67.7% (inactive)"},
      {"smiles": "Nc1nc(F)nc2c1ncn2[C@@H]1O[C@H](CO)[C@@H](O)[C@@H]1O", "activity change, negative = inhibition": "-26.8% (inactive)"},
      {"smiles": "Cc1cc(Oc2ccc3nc(COc4ccc(CC5SC(=O)NC5=O)cc4)n(C)c3c2)cc(C)c1N", "note": "(configuration not stated)", "activity change, negative = inhibition": "12.3% (inactive)"},
      {"smiles": "COc1ccc(-c2nc(N3CCOCC3)c3sc(CN(C)c4ncc(C(=O)NO)cn4)cc3n2)cn1", "activity change, negative = inhibition": "-89.4% (active)"},
      {"smiles": "O=C(O)[C@H](O)[C@@H](O)[C@H](O[C@@H]1O[C@H](CO)[C@H](O)[C@H](O)[C@H]1O)[C@H](O)CO", "activity change, negative = inhibition": "11.1% (inactive)"},
      {"smiles": "Cc1occc(=O)c1CC=O", "activity change, negative = inhibition": "1.36% (inactive)"},
      {"smiles": "C[C@]12C=CC(=O)C=C1CCC1C3C[C@@H](O)[C@](O)(C(=O)CO)[C@@]3(C)C[C@H](O)[C@@]12F", "note": "(some centres not stated)", "activity change, negative = inhibition": "-10.6% (inactive)"},
      {"smiles": "COc1ccc2c(c1)c(C1=C(c3c[nH]c4ccccc34)C(=O)NC1=O)cn2CCCN(C)C", "activity change, negative = inhibition": "-36.9% (inactive)"},
      {"smiles": "CC(C)c1nc(CN(C)C(=O)N[C@@H](CCN2CCOCC2)C(=O)N[C@H](CC[C@H](Cc2ccccc2)NC(=O)OCc2cncs2)Cc2ccccc2)cs1", "activity change, negative = inhibition": "-16.7% (inactive)"},
      {"smiles": "O=C1NC(=O)c2cc(Nc3ccccc3)c(Nc3ccccc3)cc21", "activity change, negative = inhibition": "7.82% (inactive)"},
      {"smiles": "COc1ccc(CN2C(=O)C(=O)c3cc(OC(F)(F)F)ccc32)cc1", "activity change, negative = inhibition": "-31.8% (inactive)"},
      {"smiles": "CCC1(c2ncc[nH]2)Cc2ccccc2O1", "note": "(configuration not stated)", "activity change, negative = inhibition": "15% (inactive) and -0.683% (inactive)"},
      {"smiles": "O=C(O)c1cc(=O)c2ccc(Cl)cc2[nH]1", "activity change, negative = inhibition": "9.46% (inactive) and -2.93% (inactive)"},
      {"smiles": "CNC(=O)CN1CCC(Oc2cc3c(Nc4cccc(Cl)c4F)ncnc3cc2OC)CC1", "activity change, negative = inhibition": "-53.4% (inactive)"}
    ]}
  ]
}
